# Where two headings read alike, the source gives them in different places.
# Assays:
# Set-up in all cases: species or system human, MV4-11 + K-562 + COLO205 + SK-N-BE2 + OVCAR-8
# CSNK2A1;CSNK2A3 = settings: read-out: apparent Kd, compound concentrations: 100 nM and 1000 nM (sheet 'Samples'), n = 1
# GAK = settings: read-out: apparent Kd; compound concentrations: 100 nM and 1000 nM (sheet 'Samples'), CATDS: 0.30476726939930399; n = 1
# MAPK9 = settings: read-out: apparent Kd; compound concentrations: 100 nM and 1000 nM (sheet 'Samples'), CATDS: 0.27430209396639399; n = 1
# TTK = settings: read-out: apparent Kd; compound concentrations: 100 nM and 1000 nM (sheet 'Samples'), CATDS: 0.21902937280851401; n = 1
# DCTPP1 = settings: read-out: apparent Kd; compound concentrations: 100 nM and 1000 nM (sheet 'Samples'), CATDS: 8.2242786873404694E-2; n = 1
# DJA1 = test system: T1, DJA1; settings: read-out: apparent Kd, compound concentrations: 100 nM and 1000 nM (sheet 'Samples'), n = 1
# T1 construct: gene DNAJA1
# GSK3A = settings: read-out: apparent Kd; compound concentrations: 100 nM and 1000 nM (sheet 'Samples'), CATDS: 0.120025904024986; n = 1
# GSK3B = settings: read-out: apparent Kd; compound concentrations: 100 nM and 1000 nM (sheet 'Samples'), CATDS: 0.13279399425104901; n = 1
# PRKCA = settings: read-out: apparent Kd; compound concentrations: 100 nM and 1000 nM (sheet 'Samples'), CATDS: 0.251821387342202; n = 1
# PRKCB = settings: read-out: apparent Kd; compound concentrations: 100 nM and 1000 nM (sheet 'Samples'), CATDS: 0.103783943133635; n = 1
# PRKCD = settings: read-out: apparent Kd; compound concentrations: 100 nM and 1000 nM (sheet 'Samples'), CATDS: 0.10441574318923801; n = 1
# PRKCQ = settings: read-out: apparent Kd; compound concentrations: 100 nM and 1000 nM (sheet 'Samples'), CATDS: 8.12008674931885E-2; n = 1
# RPS6KA6 = settings: read-out: apparent Kd; compound concentrations: 100 nM and 1000 nM (sheet 'Samples'), CATDS: 0.17427412228003; n = 1
# CSNK2A2 = settings: read-out: apparent Kd, compound concentrations: 100 nM and 1000 nM (sheet 'Samples'), n = 1
# FLT3 = settings: read-out: apparent Kd, n = 1
# DDR1 = settings: read-out: apparent Kd, n = 1
# EGFR = settings: read-out: apparent Kd; compound concentrations: 100 nM and 1000 nM (sheet 'Samples'), CATDS: 7.48044992603729E-2; n = 1
# HCK = settings: read-out: apparent Kd; compound concentrations: 100 nM and 1000 nM (sheet 'Samples'), CATDS: 0.11641359939997301; n = 1
# LYN = settings: read-out: apparent Kd; compound concentrations: 100 nM and 1000 nM (sheet 'Samples'), CATDS: 9.0520394407802393E-2; n = 1
# MAPK11 = settings: read-out: apparent Kd; compound concentrations: 100 nM and 1000 nM (sheet 'Samples'), CATDS: 7.53995695049028E-2; n = 1
# RIPK3 = settings: read-out: apparent Kd; compound concentrations: 100 nM and 1000 nM (sheet 'Samples'), CATDS: 9.4746109979172405E-2; n = 1
# TAOK3 = settings: read-out: apparent Kd; compound concentrations: 100 nM and 1000 nM (sheet 'Samples'), CATDS: 7.5717255281347595E-2; n = 1
# TNK1 = settings: read-out: apparent Kd; compound concentrations: 100 nM and 1000 nM (sheet 'Samples'), CATDS: 0.107193891906807; n = 1
# YES1 = settings: read-out: apparent Kd; compound concentrations: 100 nM and 1000 nM (sheet 'Samples'), CATDS: 0.13069382201385599; n = 1
# DDR2 = settings: read-out: apparent Kd, n = 1
# FLT4 = settings: read-out: apparent Kd; compound concentrations: 100 nM and 1000 nM (sheet 'Samples'), CATDS: 0.67629550242263303; n = 1
# PDGFRB = settings: read-out: apparent Kd; compound concentrations: 100 nM and 1000 nM (sheet 'Samples'), CATDS: 0.14329981050248; n = 1
# RET = settings: read-out: apparent Kd, n = 1
# CSNK1G1 = settings: read-out: apparent Kd; compound concentrations: 100 nM and 1000 nM (sheet 'Samples'), CATDS: 0.44433796545528997; n = 1
# PKM = settings: read-out: apparent Kd; compound concentrations: 100 nM and 1000 nM (sheet 'Samples'), CATDS: 0.57160468415719301; n = 1
# DYNC1LI1 = settings: read-out: apparent Kd; compound concentrations:100 nM and 1000 nM (sheet 'Samples'); n = 1
# FECH = settings: read-out: apparent Kd; compound concentrations: 100 nM and 1000 nM (sheet 'Samples'), CATDS: 0.167574298527637; n = 1
# NQO2 = settings: read-out: apparent Kd; compound concentrations: 100 nM and 1000 nM (sheet 'Samples'), CATDS: 0.179467556500614; n = 1
# [1] = compound concentrations:100 nM and 1000 nM (sheet 'Samples')
compound,measurement,setting,value
CNc1nc(Nc2ccc(C(=O)N3CCOCC3)cc2OC)ncc1Cl [HG-10-102-01],potency estimated from few doses,CSNK2A1;CSNK2A3; CATDS: 0.22184782024324001,2220 nM
same,potency estimated from few doses,GAK,1180 nM
same,potency estimated from few doses,MAPK9,1430 nM
same,potency estimated from few doses,TTK,2290 nM
Cn1cc(C2=C(c3cn(CCCCN)c4ccccc34)C(=O)NC2=O)c2ccccc21 [RO0317888-000],potency estimated from few doses,DCTPP1,1870 nM
same,potency estimated from few doses,DJA1; CATDS: 8.5163737412021906E-2,1670 nM
same,potency estimated from few doses,GSK3A,700 nM
same,potency estimated from few doses,GSK3B,570 nM
same,potency estimated from few doses,PRKCA,200 nM
same,potency estimated from few doses,PRKCB,970 nM
same,potency estimated from few doses,PRKCD,956 nM
same,potency estimated from few doses,PRKCQ,1960 nM
same,potency estimated from few doses,RPS6KA6,351 nM
CC(=O)c1c(C)c2cnc(Nc3ccn(C)n3)nc2n(C2CCCC2)c1=O [PFE-PKIS_44],potency estimated from few doses,CSNK2A1;CSNK2A3; CATDS: 0.47499416496698399,2260 nM
same,potency estimated from few doses,CSNK2A2; CATDS: 0.52778498170906496,1830 nM
COc1ccc(CCNC2=NC(=O)/C(=C/c3ccc4ncccc4c3)S2)cc1 [RO4498476-000],potency estimated from few doses,CSNK2A1;CSNK2A3; CATDS: 0.299531148324096,1610 nM
same,potency estimated from few doses,CSNK2A2; CATDS: 0.294198980295866,1680 nM
same,potency estimated from few doses,"FLT3; compound concentrations: 100 nM and 1000 nM (sheet 'Samples'), CATDS: 0.44201063534771401",756 nM
O=C(Nc1cccc(-c2nn3ncccc3c2-c2ccnc(Nc3ccccc3)n2)c1)c1c(F)cccc1F [GSK198271A],potency estimated from few doses,"DDR1; compound concentrations: 100 nM and 1000 nM (sheet 'Samples'), CATDS: 0.101729312677661",711 nM
same,potency estimated from few doses,DJA1; CATDS: 0.31646295058989898,111 nM
same,potency estimated from few doses,EGFR,1600 nM
same,potency estimated from few doses,HCK,537 nM
same,potency estimated from few doses,LYN,933 nM
same,potency estimated from few doses,MAPK11,1560 nM
same,potency estimated from few doses,RIPK3,836 nM
same,potency estimated from few doses,TAOK3,1540 nM
same,potency estimated from few doses,TNK1,635 nM
same,potency estimated from few doses,YES1,431 nM
Cc1c2ccc(N(C)c3ccnc(Nc4cccc(S(N)(=O)=O)c4)n3)cc2nn1C.Cl [GW771127A],potency estimated from few doses,"DDR1; compound concentrations: 100 nM and 1000 nM (sheet 'Samples'), CATDS: 0.23686059185109401",397 nM
same,potency estimated from few doses,"DDR2; compound concentrations: 100 nM and 1000 nM (sheet 'Samples'), CATDS: 0.144406437385246",1670 nM
same,potency estimated from few doses,FLT4,51.7 nM
same,potency estimated from few doses,PDGFRB,1720 nM
same,potency estimated from few doses,"RET; compound concentrations: 100 nM and 1000 nM (sheet 'Samples'), CATDS: 0.185315990587263",746 nM
COc1cccc(NC(=O)Nc2ccc(C)c(-c3ccc(C(=O)Nc4ccncc4)cc3)c2)c1 [GSK1398474A],potency estimated from few doses,CSNK1G1,1890 nM
same,potency estimated from few doses,PKM,1140 nM
COC(=O)Nc1nc2cc(Oc3ccc(NC(=O)Nc4cc(C(F)(F)F)ccc4F)cn3)ccc2[nH]1.COC(=O)Nc1nc2cc(Oc3ccc(NC(=O)Nc4cc(C(F)(F)F)ccc4F)cn3)ccc2[nH]1.Cl.Cl [GW681170A],potency estimated from few doses,DDR1; [1],278 nM
same,potency estimated from few doses,DDR2; [1],1460 nM
same,potency estimated from few doses,DYNC1LI1,1830 nM
same,potency estimated from few doses,FLT3; [1],1240 nM
same,potency estimated from few doses,RET; [1],461 nM
O=C1N=C(NCCc2ccc(Br)cc2)S/C1=C\c1ccc2ncccc2c1 [RO4508334-000],potency estimated from few doses,CSNK2A1;CSNK2A3; CATDS: 0.17522676424385999,1740 nM
same,potency estimated from few doses,CSNK2A2; CATDS: 0.185061390376627,1520 nM
same,potency estimated from few doses,FECH,1950 nM
same,potency estimated from few doses,"FLT3; compound concentrations: 100 nM and 1000 nM (sheet 'Samples'), CATDS: 0.42553970171458699",345 nM
same,potency estimated from few doses,NQO2,1640 nM
Cn1cc(-c2ccc3c(c2)CCN3C(=O)Cc2cccc(C(F)(F)F)c2)c2c(N)ncnc21 [GSK2606414A],potency estimated from few doses,DDR1; [1],1550 nM

# From PMC11062922 (Nature Chemical Biology, 2023)
